Results filed as inconclusive are left out. A call without a number means that no potency is given here. A number with no mark means an inactive call. Active and inactive are the calls of the source. Calls come from the whole dose curve; as a rule, active = well fitted curve in the direction sought with a large enough effect; inconclusive = small, poorly fitted or top-dose-only effect, or another doubt; inactive = no such curve, though single readings can be large; an effect the other way counts as inactive or inconclusive.
Assays:
[1] = target: Cellular tumor antigen p53 (Homo sapiens) (UniProt P04637); experiment: Primary qHTS for small molecule compounds that upregulate eGFP-tagged delta133p53alpha (in N-terminal) cells. (AID 2060322); conditions: NCI-H358 eGFP-delta133p53alpha fluorescence, 24 h; activation: hits give high values; note: nearly all actives have a fitted effect of over 75% in size; note: potency is the fitted concentration of half-maximal effect; for activation: series mostly up to about 56 µM
Summary of the method: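 NCI-H358 cells pre-induced 24 h with 10 ng/ml doxycycline to express N-terminal eGFP-delta133p53alpha, then dosed 24 h at 37C without doxycycline; fixed, Hoechst-stained, GFP intensity by laser scanning cytometry, normalized to DMSO (0%) and 57.5 uM 5-azacytidine (100%).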

[2] = target: Aldehyde dehydrogenase, mitochondrial (Homo sapiens) (UniProt P05091); experiment: qHTS for Inhibitors of the Aldehyde Dehydrogenase Family (ALDH2) Primary screen (AID 2061308); note: nearly all actives have a fitted effect of over 55% in size
[3] = target: Retinaldehyde dehydrogenase 3 (Homo sapiens) (UniProt P47895); experiment: qHTS for Inhibitors of the Aldehyde Dehydrogenase Family (ALDH1A3) Primary screen (AID 2061315)

Chain of Cellular tumor antigen p53 (Homo sapiens) (P04637 whole entry, looked up): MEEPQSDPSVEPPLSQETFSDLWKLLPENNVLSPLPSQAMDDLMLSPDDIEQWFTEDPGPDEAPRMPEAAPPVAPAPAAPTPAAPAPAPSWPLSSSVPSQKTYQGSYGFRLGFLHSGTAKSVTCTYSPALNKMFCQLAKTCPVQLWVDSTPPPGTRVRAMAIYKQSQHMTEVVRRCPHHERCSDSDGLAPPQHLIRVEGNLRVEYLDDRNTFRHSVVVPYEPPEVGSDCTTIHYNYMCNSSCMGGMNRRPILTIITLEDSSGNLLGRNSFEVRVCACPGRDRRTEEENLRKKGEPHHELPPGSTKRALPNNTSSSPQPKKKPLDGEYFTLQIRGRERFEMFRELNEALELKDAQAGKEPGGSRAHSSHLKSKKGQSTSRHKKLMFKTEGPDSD

CCCC1=CC2=C(CO1)C(=O)C(C)(O)C(OC(=O)c1c(C)cc(OC)cc1O)C2 (configuration not stated)
activation [1]: -1.53%
Potency [2]: inactive
Potency [3]: inactive

O=C(/C=C/c1ccc(O)cc1)O[C@H]1[C@H](OC2CCCCC2O)O[C@H](CO)[C@@H](O)[C@@H]1O (some centres not stated)
activation [1]: -11.5%
Potency [2]: inactive
Potency [3]: inactive

CC(C)c1noc(C2CCN(c3ncnc(Nc4ccc(S(C)(=O)=O)cc4F)c3[N+](=O)[O-])CC2)n1
activation [1]: 21%
Potency [2]: inactive
Potency [3]: inactive

CC(C)=CCCC1(C)Oc2cc3c(c4c2C2C(O4)C(C)(O)CCC21)CN(C(CCC(=O)O)C(=O)O)C3=O (configuration not stated)
activation [1]: -3.05%
Potency [2]: inactive
Potency [3]: inactive

Cc1nc2c(C(F)(F)F)cccc2nc1-c1ccc(-c2cccc(S(C)(=O)=O)c2)cc1
activation [1]: -2.68%
Potency [2]: inactive
Potency [3]: inactive

CC(=O)C1CCC(=O)N1Cc1ccccc1 (configuration not stated)
activation [1]: -13.7%
Potency [2]: inactive
Potency [3]: inactive

CC(=O)O[C@@H]1c2c(C)coc2C(=O)[C@@]23O[C@@H]2CC[C@H](C)[C@@]13C
activation [1]: -2.68%
Potency [2]: inactive
Potency [3]: inactive

CNCCN1CCC(c2cc(CN(C)C(=O)c3cccc(Oc4ccccc4)c3)ccn2)CC1
activation [1]: -4.33%
Potency [2]: inactive
Potency [3]: inactive

CC12CCC3C(C)(C)C(O)CCC3(C)C1Cc1c(oc(C(=O)O)cc1=O)O2 (configuration not stated)
activation [1]: -9.92%
Potency [2]: inactive
Potency [3]: inactive

COc1ccc(C2Oc3c(OC)cc(CCCO)cc3C2COC2OC(CO)C(O)C(O)C2O)cc1OC (configuration not stated)
activation [1]: -3.82%
Potency [2]: inactive
Potency [3]: inactive

COc1c2ccoc2cc2oc(CO[C@@H]3O[C@H](CO)[C@@H](O)[C@H](O)[C@H]3O)cc(=O)c12
activation [1]: -23.2%
Potency [2]: inactive
Potency [3]: inactive

CC(C)(O)/C=C1/C(=O)C(C)(C)C(=O)C(C)(C)C1(O)O[C@@H]1O[C@H](COC(=O)c2cc(O)c(O)c(O)c2)[C@@H](O)[C@H](O)[C@H]1O (some centres not stated)
activation [1]: 0.763%
Potency [2]: inactive
Potency [3]: inactive

COc1c(OC2OC(CO)C(O)C(O)C2O)ccc(O)c1C(=O)OCc1ccccc1O[C@@H]1O[C@H](CO)[C@@H](O)[C@H](O)[C@H]1O (some centres not stated)
activation [1]: 3.82%
Potency [2]: inactive
Potency [3]: inactive

CC(=O)O[C@H]1[C@H](O[C@H]2CC[C@]34C[C@]35CC[C@]3(C)[C@@H]([C@@]6(C)CC[C@@H](C(C)(C)O)O6)[C@@H](O)C[C@@]3(C)[C@@H]5C[C@H](O[C@@H]3O[C@H](CO)[C@@H](O)[C@H](O)[C@H]3O)[C@H]4C2(C)C)OC[C@@H](OC(C)=O)[C@@H]1O
activation [1]: -7.67%
Potency [2]: inactive
Potency [3]: inactive

CC(/C=C/C1(O)C(C)(C)CC(O)CC1(C)O)OC1OC(CO)C(O)C(O)C1O (configuration not stated)
activation [1]: -5.34%
Potency [2]: inactive
Potency [3]: inactive

C=C1CC2OC(=O)C(COC)C2C(OC(=O)/C(C)=C\C)CC2(C)OC1=CC2=O (configuration not stated)
Potency [1]: 14.8 µM (active)
Potency [2]: inactive
Potency [3]: inactive

C=C[C@H]1[C@H](O[C@@H]2O[C@H](CO)[C@@H](O)[C@H](O)[C@H]2O)OC=C2C(=O)OCC[C@]21O
activation [1]: -8.04%
Potency [2]: inactive
Potency [3]: inactive

CC(=O)C=C=C1C(C)(C)CC(O)CC1(C)O[C@@H]1O[C@H](CO[C@H]2OC[C@](O)(CO)[C@H]2O)[C@@H](O)[C@H](O)[C@H]1O (some centres not stated)
activation [1]: -14.3%
Potency [2]: inactive
Potency [3]: inactive

C[C@]1(OC(=O)/C=C\c2ccc(O)cc2)C[C@@H](O)[C@]2(O)C=CO[C@@H](O[C@@H]3O[C@H](CO)[C@@H](O)[C@H](O)[C@H]3O)C12 (some centres not stated)
activation [1]: 23.7%
Potency [2]: inactive
Potency [3]: inactive

CC1[C@@H](O)[C@@H](O)C2[C@]3(C)C(C[C@H]4OC(=O)[C@H](O)[C@]1(O)[C@@]24C)C(C)(O)C[C@H](O)[C@H]3O (some centres not stated)
activation [1]: -16%
Potency [2]: inactive
Potency [3]: inactive

COC1CC(OC2CCC3(C)C(=CCC4C3C(OC(C)=O)C(OC(=O)/C=C/c3ccccc3)C3(C)C(C(C)O)CCC43O)C2)OC(C)C1OC1CC(OC)C(OC2OC(C)C(OC3OC(CO)C(O)C(O)C3O)C(OC)C2O)C(C)O1 (configuration not stated)
activation [1]: 2.29%
activity change, negative = inhibition [2]: 13.8% [at 11.2 µM]
activity change, negative = inhibition [3]: 9.46% [at 11.2 µM]

CC1(C)O[C@H]2CC(=O)OC[C@@]23C1=C(O)C(=O)[C@]1(C)C3CC[C@@]2(C)[C@H](c3ccoc3)OC(=O)[C@H]3O[C@]321 (some centres not stated)
activation [1]: -13%
Potency [2]: inactive
Potency [3]: inactive

Nc1nc(Nc2ccc3c(c2)CCC(N2CCCC2)CC3)nn1-c1cc2c(nn1)-c1ccccc1CCC2 (configuration not stated)
Potency [1]: 26.9 µM (active)
Potency [2]: inactive
Potency [3]: inactive

NC(=O)[C@H](Cc1ccccc1)NC(=O)[C@H](CCCN=C(N)N)NC(=O)C12CC3CC(CC(C3)C1)C2
activation [1]: -9%
activity change, negative = inhibition [2]: 0.973% [at 11.2 µM]
activity change, negative = inhibition [3]: -5.76% [at 11.2 µM]

CC1(C)CC[C@]2(C(=O)O)CC[C@]3(C)C(=CCC4[C@@]5(C)C[C@@H](O)[C@H](O)C(C)(C)C5CC[C@]43C)[C@@H]2[C@@H]1O (some centres not stated)
activation [1]: -0.893%
Potency [2]: inactive
Potency [3]: inactive

CC(C)C1(O)NC(=O)C(CC2(O)c3ccccc3N3C(=O)C(C)(C)NC32)n2c1nc1ccccc1c2=O (configuration not stated)
activation [1]: -3.05%
Potency [2]: inactive
Potency [3]: inactive

C=C1[C@H](OC(C)=O)[C@H]2[C@@H](OC(C)=O)C(C)C[C@]2(OC(C)=O)C(=O)[C@H](C)/C=C/C(C)(C)C(=O)[C@H](OC(=O)C(C)C)[C@H]1OC(C)=O (some centres not stated)
activation [1]: -13.7%
Potency [2]: inactive
Potency [3]: inactive

CC(C)c1nc(N(C)S(C)(=O)=O)nc(-c2ccc(F)cc2)c1/C=C/[C@@H](O)C[C@@H](O)CC(=O)O
activation [1]: -19%
Potency [2]: inactive
Potency [3]: inactive

C[C@@]1(O)[C@H](O)[C@@H](CO)O[C@H]1n1cnc2c(=O)[nH]c(N)nc21
activation [1]: -12.3%
Potency [2]: inactive
Potency [3]: inactive

COc1cc2c(cc1OC)[C@@H]1[C@H](O)[C@@H](OC)C=C3CCN(C2)[C@H]31
Potency [1]: 16.6 µM (active)
Potency [2]: inactive
Potency [3]: inactive

CC1=CC[C@]2(C(=O)O[C@@H]3O[C@H](CO[C@@H]4O[C@H](CO)[C@@H](O[C@@H]5O[C@@H](C)[C@H](O)[C@@H](O)[C@H]5O)[C@H](O)[C@H]4O)[C@@H](O)[C@H](O)[C@H]3O)CC[C@]3(C)C(CCC4[C@@]5(C)C[C@@H](O)[C@H](O)[C@@](C)(CO)C5CC[C@]43C)C2C1C (some centres not stated)
activation [1]: -13%
Potency [2]: inactive
Potency [3]: inactive

COC1C(=O)CCC2(CO2)C1(O)C1(C)OC1CC=C(C)C (configuration not stated)
activation [1]: -9.82%
Potency [2]: inactive
Potency [3]: inactive

C[C@@H]1N[C@H]2N(C1=O)c1ccccc1[C@@]2(O)C[C@@H]1C(=O)N[C@@H](C)c2nc3ccccc3c(=O)n21
activation [1]: -22.9%
Potency [2]: inactive
Potency [3]: inactive

C[C@]12CCC(=O)C=C1[C@@H](O)C[C@@H]1[C@@H]2[C@@H](O)C[C@@]2(C)[C@H]1CC[C@]2(O)C(=O)CO
activation [1]: 16.3%
Potency [2]: inactive
Potency [3]: inactive

Cc1cc(CO)c(O)c(C(=O)CC2CC(=O)NC(=O)C2)c1
activation [1]: -5.34%
Potency [2]: inactive
Potency [3]: inactive

CCS(=O)(=O)N1CC(CC#N)(n2cc(-c3ncnc4[nH]ccc34)cn2)C1
activation [1]: 4.89%
Potency [2]: inactive
Potency [3]: inactive

C=C(C)C(C)C1OC23CC4(CO2)C(CCC2C5(C)CCC(OC6OCC(O)C(OC7OC(CO)C(O)C(OC8OCC(O)C(O)C8O)C7O)C6OC6OC(CO)C(O)C6O)C(C)(C)C5CCC24C)C3C(C)(O)C1OC(C)=O (configuration not stated)
activation [1]: -19.8%
Potency [2]: inactive
Potency [3]: inactive

Clc1ccc(Nc2nc3ccccc3c3nc(C4CCCCC4)[nH]c23)cc1Cl
activation [1]: 22%
Potency [2]: inactive
Potency [3]: inactive

CCNC(=O)Nc1ccc(-c2nc3c(c(N4CCOCC4C)n2)CCN(C2COC2)C3)cc1 (configuration not stated)
activation [1]: 12.4%
Potency [2]: inactive
Potency [3]: inactive

COc1ccc(/C=C/C(=O)O[C@@H]2[C@@H](O[C@@H]3O[C@H](CO)[C@@H](O)[C@H](O)[C@H]3O)[C@@H](O)[C@H](O[C@H]3C4C=CO[C@@H](O[C@@H]5O[C@H](CO)[C@@H](O)[C@H](O)[C@H]5O)C4[C@@]4(CO)O[C@@H]34)O[C@H]2C)cc1 (some centres not stated)
activation [1]: -9.92%
Potency [2]: inactive
Potency [3]: inactive

COc1c2c(c(C)c3c1C(=O)OC3)OC1(C)CC(O)C34OC(OC)(CC(OC(C)=O)C3(C)C1C2)OC4(C)C (configuration not stated)
activation [1]: -5.36%
Potency [2]: inactive
Potency [3]: inactive

CCCC(=O)Nc1cccc(NC(=O)c2ccccc2Br)c1
activation [1]: -11.7%
Potency [2]: inactive
Potency [3]: inactive

CC1(C)C2CCC(CO[C@@H]3O[C@H](CO[C@@H]4OC[C@](O)(CO)[C@H]4O)[C@@H](O)[C@H](O)[C@H]3O)C1C2 (some centres not stated)
activation [1]: -5.34%
Potency [2]: inactive
Potency [3]: inactive

CC(=O)O[C@@H]1[C@H](OC(C)=O)C[C@@]2(C)C(CC[C@@H](C)[C@]23Cc2c(O)cc4c(c2O3)CN([C@@H](CCC(=O)O)C(=O)O)C4=O)C1(C)C (some centres not stated)
activation [1]: -9.92%
Potency [2]: inactive
Potency [3]: inactive

C=C1CCC2C(C)(C)CC(O)CC2(C)C1CCC(C)CCOC(=O)CCC(=O)O (configuration not stated)
activation [1]: 17.6%
Potency [2]: inactive
Potency [3]: inactive

O=C(/C=C/c1ccc(O)cc1)OC[C@]12O[C@H]1[C@@H](O)[C@@H]1C=CO[C@@H](O[C@@H]3O[C@H](CO)[C@@H](O)[C@H](O)[C@H]3O)[C@@H]12
activation [1]: 18.3%
Potency [2]: inactive
Potency [3]: inactive

O=C(Nc1ccc(Cl)cc1F)c1ccccc1O
activation [1]: 8.59%
Potency [2]: inactive
Potency [3]: inactive

C=C(C(=O)O)C1CC2=C(C)CCCC2(C)C[C@@H]1O (some centres not stated)
activation [1]: -16.1%
Potency [2]: inactive
Potency [3]: inactive

C[C@@]12CC3(S(=O)(=O)O)OC(O1)[C@]1(COC(=O)c4ccccc4)[C@H]3C[C@]21O[C@@H]1O[C@H](CO)[C@@H](O)[C@H](O)[C@H]1O
activation [1]: 14.5%
Potency [2]: inactive
Potency [3]: inactive
